High-throughput results deposited in PubChem BioAssay by The Scripps Research Institute Molecular Screening Center.
MITF inh: human MITF inhibition, primary screen | AlphaScreen MITF homodimerization, bead proximity signal | hit rate 0.91% among 650,000 | AID 1259374 | inhibition, % at 2.6 µM; in the data active means inhibition above about 50%;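 further: 0% = vehicle wells with protein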
FBW7 act: human FBW7 E3 ligase activation, primary screen; Q969H0; AlphaScreen FBW7–phospho-cyclin E peptide binding, activator screen; normalized activity (activation), % at 26.1 µM; hit rate 0.13% among 650,000; in the data active means normalized activity above about 1.9%;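 further: purified mutant Fbw7 with reduced substrate affinity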
GPR151 ag: activators of human GPR151; Q8TDV0; PathHunter beta-arrestin GPR151 cells, luminescence; activation, % at 11.2 µM; hit rate 1% among 650,000; AID 1508602; in the data active means activation above about 4.9%;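 further: 0% = median of compound wells and 100% = cells with positive control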
Target sequence (Q8TDV0 whole entry, looked up): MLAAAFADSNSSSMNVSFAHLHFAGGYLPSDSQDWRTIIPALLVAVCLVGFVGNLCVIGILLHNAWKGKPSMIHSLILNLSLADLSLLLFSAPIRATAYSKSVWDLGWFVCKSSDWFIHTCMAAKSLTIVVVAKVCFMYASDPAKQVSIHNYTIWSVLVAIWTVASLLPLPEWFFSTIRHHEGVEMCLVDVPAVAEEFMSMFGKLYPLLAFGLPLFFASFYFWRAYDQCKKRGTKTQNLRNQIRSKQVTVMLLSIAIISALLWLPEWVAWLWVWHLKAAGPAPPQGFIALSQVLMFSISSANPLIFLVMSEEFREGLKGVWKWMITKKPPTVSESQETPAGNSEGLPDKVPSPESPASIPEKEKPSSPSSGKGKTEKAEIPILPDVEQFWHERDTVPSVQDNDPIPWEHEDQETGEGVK
TEAD-YAP block: TEAD-YAP interaction inhibition | HEK-TIYL cells, TEAD-Gal4/YAP UAS-luciferase luminescence | inhibition, % at 9.12 µM | hit rate 1.4% among 640,000; in the data active means inhibition above about 32%;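 further: 0% = median of test compound wells and 100% = reference inhibitor wells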
* marks the source's active call; other numbers are inactive results; ! = a repeat was not active. A selection: hits, their analogues and other compounds. The true share with any hit is near 3.5%.

What do the screens show for `CC(C)C[C@@H]1NC(=O)[C@@H]2C[C@H](NCc3ccc(C(C)C)cc3)CN2C1=O`?
MITF inh: 2; FBW7 act: 0; GPR151 ag: -1; TEAD-YAP block: 3

Results for Cc1ccc(OCC(=O)Nc2nccs2)c(C)c1 ?
MITF inh: 5; FBW7 act: 0; GPR151 ag: -8; TEAD-YAP block: 93*

Results for Cc1ccc(CN[C@H]2C[C@H]3C(=O)N[C@@H](C(C)C)C(=O)N3C2)cc1C ?
MITF inh: -5; FBW7 act: 0; GPR151 ag: 2; TEAD-YAP block: 2

What do the screens show for `Cc1cc(NC(=O)Cn2c3c(c4ccccc42)CCC3)no1`?
MITF inh: 11; FBW7 act: 0; GPR151 ag: 2; TEAD-YAP block: 57*

How did O=C(Nc1cccc2ccccc12)c1cc(Cl)ccc1O do in these assays?
MITF inh: 9; FBW7 act: 0; GPR151 ag: -2; TEAD-YAP block: 64*

What do the screens show for `COc1ccc(C(=O)Nc2cccc(C)c2)cc1`?
MITF inh: -4; FBW7 act: 0; GPR151 ag: -9; TEAD-YAP block: 66*

What do the screens show for `Cc1cc(Cl)ccc1OCC(=O)Nc1ncccn1`?
MITF inh: 6; FBW7 act: 0; GPR151 ag: 1; TEAD-YAP block: -19

Results for CC1(C)NC(=O)N(CC(O)COc2ccc3ccccc3c2Br)C1=O (stereo unspecified) ?
MITF inh: -5; FBW7 act: 0; GPR151 ag: 3; TEAD-YAP block: -13

How did CSCC(=O)NCc1c(C)ncc2c1CCN(C(=O)/C=C/c1cccc(F)c1F)C2 do in these assays?
MITF inh: 8; FBW7 act: 0; GPR151 ag: 1; TEAD-YAP block: 5

Results for COc1ccc(-c2ccc(/C=C/C(=O)c3ccco3)o2)cc1 ?
MITF inh: 63*; FBW7 act: 0; GPR151 ag: 4; TEAD-YAP block: -42

How did O=C(Nc1ccncc1)c1ccc(COc2ccccc2Cl)cc1 do in these assays?
MITF inh: 16; FBW7 act: 1; GPR151 ag: -4; TEAD-YAP block: 60*

Results for COc1nc(NCCCN2CCCC2=O)nc(-c2ccc(C(=O)N3CCN(C)CC3)cc2)n1 ?
MITF inh: 2; FBW7 act: 0; GPR151 ag: 3; TEAD-YAP block: 4

How did CC(C)(C)c1ccccc1OCC(=O)NN do in these assays?
MITF inh: -5; FBW7 act: 0; GPR151 ag: 0; TEAD-YAP block: 36*

What do the screens show for `C(=C\c1nnc2c3ccccc3ncn12)/c1ccccc1`?
MITF inh: 6; FBW7 act: 0; GPR151 ag: -1; TEAD-YAP block: 12

How did CCCN1C=C(C(=O)OC)C(c2cccc(Oc3ccccc3)c2)C(C(=O)OC)=C1 do in these assays?
MITF inh: -20; FBW7 act: 2.1*; GPR151 ag: -1; TEAD-YAP block: -4

Results for Cc1ncc(CO)c(/C=N/NS(=O)(=O)c2ccc(C(C)(C)C)cc2)c1O ?
MITF inh: 8; FBW7 act: 0; GPR151 ag: 0; TEAD-YAP block: 0

Results for COc1ccc(Nc2nccc(-c3cncc(N4CCOCC4)c3)n2)cc1 ?
MITF inh: 3; FBW7 act: 1; GPR151 ag: 0; TEAD-YAP block: 61*

What do the screens show for `Cc1[nH]c2ccc(CNC(=O)Cn3c(C)nc4ccccc43)cc2c1C`?
MITF inh: 13; FBW7 act: 0; GPR151 ag: 0; TEAD-YAP block: 50*

What do the screens show for `Oc1ccc(Br)cc1/C=N\Nc1nc2ccccc2[nH]1`?
MITF inh: 11; FBW7 act: 0; GPR151 ag: 0; TEAD-YAP block: 65*

How did CCOc1cc(CN2CCN(Cc3cccc(C)c3)CC2)ccc1OC do in these assays?
MITF inh: 14; FBW7 act: 0; GPR151 ag: -1; TEAD-YAP block: 5

What do the screens show for `CN1CCN(c2cc(-c3ccc(NC(=O)[C@H]4COc5ccccc5O4)cc3)ccn2)CC1`?
MITF inh: 24; FBW7 act: 0; GPR151 ag: 1; TEAD-YAP block: -6

How did O=C(Nc1nc([N+](=O)[O-])cs1)c1ccc(Cl)cc1Cl do in these assays?
MITF inh: 7; FBW7 act: 0; GPR151 ag: -9; TEAD-YAP block: 88*

What do the screens show for `CCCc1ccc(OCC(O)CNC(C)(C)C)cc1` (stereo unspecified)?
MITF inh: 12; FBW7 act: 0; GPR151 ag: 0; TEAD-YAP block: 5

What do the screens show for `COc1ccc(Cl)cc1NC(=O)Cn1nnc(C(=O)NCc2cccs2)c1N`?
MITF inh: -7; FBW7 act: 0; GPR151 ag: 0; TEAD-YAP block: 45*

What do the screens show for `COc1ccc(N2C(=O)NC(=O)/C(=C/c3ccc(I)o3)C2=O)cc1`?
MITF inh: 69*; FBW7 act: 0; GPR151 ag: 0; TEAD-YAP block: 0

Results for CC(=O)c1c(C)[nH]c(C(=O)OCC(=O)Nc2cccc(S(=O)(=O)N3CCCC3)c2)c1C ?
MITF inh: 6; FBW7 act: 0; GPR151 ag: 0; TEAD-YAP block: 33*

What do the screens show for `COC(=O)c1ccc2c(c1)C1C=CCC1[C@@H](c1ccc(C(=O)O)cc1)N2` (stereo partly specified)?
MITF inh: 66*; FBW7 act: -1; GPR151 ag: 0; TEAD-YAP block: -3

How did CN(C)c1ccc(/C=C(\C#N)c2ccccn2)cc1 do in these assays?
MITF inh: 13; FBW7 act: 0; GPR151 ag: -10; TEAD-YAP block: 91*

Results for Oc1ccccc1-c1nnc2n1N=C(c1ccc(F)cc1)CS2 ?
MITF inh: -11; FBW7 act: 1; GPR151 ag: -1; TEAD-YAP block: 0

Results for CC(=O)NCCCc1nc2ccccc2n1Cc1ccccc1Cl ?
MITF inh: -1; FBW7 act: 0; GPR151 ag: -1; TEAD-YAP block: -6

Results for COc1cccc(C(=O)Oc2coc(CSc3nc(C)cs3)cc2=O)c1 ?
MITF inh: -11; FBW7 act: 0; GPR151 ag: 1; TEAD-YAP block: -7

How did O=C(CCl)Nc1ccc(OC(F)F)cc1 do in these assays?
MITF inh: 11; FBW7 act: 0; GPR151 ag: 0; TEAD-YAP block: 35*

Results for COc1cccc(/C=C2/SC(=S)N(CCCC(=O)O)C2=O)c1OC ?
MITF inh: 1; FBW7 act: 0; GPR151 ag: -1; TEAD-YAP block: 80*

Results for CCSc1nnc2c(n1)OC(c1ccc(O)c(Br)c1)Nc1ccc(Br)cc1-2 (stereo unspecified) ?
MITF inh: 3; FBW7 act: 0; GPR151 ag: -1; TEAD-YAP block: 2

Results for CC(C)C(=O)N1CCCC(c2nnc(-c3ccccc3F)s2)C1 (stereo unspecified) ?
MITF inh: 8; FBW7 act: 0; GPR151 ag: -6; TEAD-YAP block: 93*

What do the screens show for `CCCOc1ccc(C2C(C(=O)OC)=CN(CCOC)C=C2C(=O)OC)cc1`?
MITF inh: -11; FBW7 act: 2.1*; GPR151 ag: 3; TEAD-YAP block: -8

What do the screens show for `CCCCC(=O)Nc1ccccc1-c1nnn(CC(=O)Nc2ccccc2)n1`?
MITF inh: -5; FBW7 act: 0; GPR151 ag: 1; TEAD-YAP block: -3
